Data as given in PubChem BioAssay (Tox21).
Records with an inconclusive call do not appear. Activity calls are given as the source filed them. Unless noted, calls follow the shape of the dose curve; as a rule, active = well fitted curve in the direction sought with a large enough effect in the repeat runs; inconclusive = weak or mixed curves; inactive = no such curve, though single readings can be large; an effect the other way counts as inactive or inconclusive.

What was measured:
[1] = qHTS assay to identify small molecule antagonists of the estrogen related receptor (ERR) signaling pathway from Tox21 library - cell viability counter screen (AID 1224834); also: nearly all actives have a fitted effect of over 30% in size; also: potency is read from the fitted curve at half-maximal effect
Procedure, shortened: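 ERR reporter cells were plated 6 h before compound addition, then exposed to test compounds in DMSO for 17.5 h at 37 C. Viability was read as CellTiter-Fluor fluorescence after a 30-minute incubation at 37 C.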

[2] = target: Luciferin 4-monooxygenase (Photinus pyralis) (UniProt P08659); test: qHTS assay to identify small molecule inhibitors of firefly luciferase (AID 1224835); also: nearly all actives have a fitted effect of over 25% in size; also: potency is read from the fitted curve at half-maximal effect
Procedure, shortened: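 Quantitative HTS format; KM concentrations of both substrates. Purified P. pyralis FLuc activity quantified from luminescence images.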

[3] = qHTS assay to identify small molecule agonists of the constitutive androstane receptor (CAR) signaling pathway - cell viability counter screen (AID 1224836); also: nearly all actives have a fitted effect of over 45% in size; also: potency is read from the fitted curve at half-maximal effect
Procedure, shortened: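 Compound titrations (15 concentrations) went onto HepG2-CYP2B6-hCAR cells 4 h after seeding, alongside PK11195 at a final 0.75 uM; a 23 h, 37 C/5% CO2 incubation preceded CellTiter-Fluor viability measurement.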

[4] = qHTS assay to identify small molecule antagonists of the constitutive androstane receptor (CAR) signaling pathway - cell viability counter screen (AID 1224837); also: nearly all actives have a fitted effect of over 45% in size; also: potency is read from the fitted curve at half-maximal effect
Procedure, shortened: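 HepG2 cells stably expressing hCAR and a CYP2B6-2.2kb reporter were plated and pre-incubated 4 hr at 37 C/5% CO2, then given compounds at 15 concentrations plus 50 nM CITCO (final). After 23 hr, viability was read by CellTiter-Fluor fluorescence.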

[5] = target: Nuclear receptor subfamily 1 group I member 3 (Homo sapiens) (UniProt Q14994); test: qHTS assay to identify small molecule antagonists of the constitutive androstane receptor (CAR) signaling pathway (AID 1224838); also: nearly all actives have a fitted effect of over 40% in size
Procedure, shortened: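 HepG2 cells stably co-transfected with hCAR and a CYP2B6-2.2kb luciferase reporter were seeded 4 h before compound addition at 15 concentrations. Cells were stimulated with 50 nM CITCO (final) for 24 h at 37 C; luciferase luminescence was then read.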

[6] = target: Nuclear receptor subfamily 1 group I member 3 (Homo sapiens) (UniProt Q14994); test: qHTS assay to identify small molecule agonists of the constitutive androstane receptor (CAR) signaling pathway (AID 1224839); also: nearly all actives have a fitted effect of over 15% in size; also: potency is read from the fitted curve at half-maximal effect;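 as to activation: HepG2 cells stably carrying human CAR and a CYP2B6 luciferase reporter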
Procedure, shortened: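 In this screen, CAR-driven CYP2B6 promoter activity is measured by luminescence in HepG2-CYP2B6-hCAR cells after 24 h with test compounds and 0.75 uM PK11195 (final concentration).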

[7] = qHTS assay to identify small molecule antagonists of the estrogen related receptor signaling pathway with the pleiotropic PPARgamma coactivator (PGC) from Tox21 10K library - cell viability counter screen (AID 1224840; active = well fitted cell-killing curve with a large enough effect in the repeat runs, not every such curve was filed as active; also: nearly all actives have a fitted effect of over 40% in size; also: potency is read from the fitted curve at half-maximal effect)
Procedure, shortened: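 PGC/ERR cells were seeded at 2,000 cells/well and left 6 hours at 37 C/5% CO2 before pin-tool addition of compounds in DMSO. After 17.5 hours at 37 C, CellTiter-Fluor was added and fluorescence read 30 minutes later.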

[8] = qHTS assay to identify small molecule agonists of the hypoxia (HIF-1) signaling pathway - cell viability counter screen (AID 1224844; calls by dose curve; also: nearly all actives have a fitted effect of over 50% in size)
Procedure, shortened: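 HRE-bla ME-180 cells in medium with 0.5% dialyzed FBS were preincubated 5 hrs at 37C, exposed to compounds for 17 hrs, then viability was read as CellTiter-Glo luminescence after 30 min at room temperature, in the reporter wells.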

[9] = qHTS assay to identify small molecule agonists of H2AX (AID 1224845; active = well fitted activation curve with a large enough effect in the signal ratio in the repeat runs, not every such curve was filed as active; the % refers to the signal ratio)
Procedure, shortened: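 Wild-type CHO-K1 cells plated overnight, then exposed 3 hr at 37C to compounds at 15 concentrations (0.76% DMSO). Lysed, then HTRF anti-pH2AX(S139)-cryptate/anti-H2AX-d2 detection after 24 hr at room temperature; emissions 665 and 620 nm.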

[10] = qHTS assay to identify small molecule agonists of the hypoxia (HIF-1) signaling pathway (AID 1224846; active = well fitted activation curve with a large enough effect in the signal ratio in the repeat runs, not every such curve was filed as active; the % refers to the signal ratio)
Procedure, shortened: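 HRE-bla ME-180 cells (beta-lactamase reporter under hypoxia response element) were plated at 2,000 cells/well in medium with 0.5% dialyzed FBS, rested 5 hrs, then given compounds in DMSO for 17 hrs at 37C, 5% CO2. Reporter induction was read with CCF4-AM FRET substrate.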

[11] = qHTS assay to identify small molecule agonists of H2AX - cell viability counter screen (AID 1224847; calls by dose curve; also: nearly all actives have a fitted effect of over 30% in size; also: potency is read from the fitted curve at half-maximal effect)
Procedure, shortened: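 Read-out: CellTiter-Glo luminescence, 30 min RT. Cells: wild-type CHO-K1, 1000/well, 10% FBS, plated overnight at 37C. Treatment: 15 concentrations, 3 hr, 37C, 0.76% DMSO.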

[12] = qHTS RealTime-Glo MT Cell Viability Assay in HepG2 cells - 24 hour (AID 1224867); also: nearly all actives have a fitted effect of over 50% in size
Procedure, shortened: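 Compound treatment began 5 h after plating HepG2 cells (600/well) with NanoLuc luciferase and prosubstrate. Plates stayed at 37 C for 40 h; luminescence was captured at six time points, 0 h through 40 h.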

[13] = qHTS RealTime-Glo MT Cell Viability Assay in HEK293 cells - 32 hour (AID 1224868); also: top concentration of the series differs between compounds; nearly all actives have a fitted effect of over 50% in size
Procedure, shortened: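 Quantitative high-throughput screen of the Tox21 10K library in HEK293: cells and RealTime-Glo reagents plated together, compound added at 5 h, luminescence monitored through 40 h at 37 C.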

[14] = A CellTox Green Cytotoxicity Assay to monitor cytotoxicity in HEK293 cells - 0 hour (AID 1224869); also: nearly all actives have a fitted effect of over 50% in size
Procedure, shortened: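 HEK293 cells premixed with CellTox Green dye were seeded at 600 cells/well and left 5 h at 37 C/5% CO2 before pin transfer of 23 nL compound in DMSO. Fluorescence from dye bound to dead-cell DNA was read during 40 h treatment.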

[15] = qHTS RealTime-Glo MT Cell Viability Assay in HepG2 cells - 40 hour (AID 1224870); also: nearly all actives have a fitted effect of over 50% in size
Procedure, shortened: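 HepG2 cells mixed with RealTime-Glo MT reagents (NanoLuc plus cell-permeant prosubstrate) were seeded at 600 cells/well, incubated 5 h at 37 C/5% CO2, then pinned with compounds in DMSO; nonlytic luminescence tracked viability during 40 h treatment.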

[16] = qHTS assay to identify small molecule antagonists of the estrogen related receptor signaling pathway with the pleiotropic PPARgamma coactivator (PGC) from Tox21 10K library (AID 1224841; call rule not given here; also: potency is read from the fitted curve at half-maximal effect)
Procedure, shortened: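 PGC/ERR reporter cells were seeded at 2,000 cells/well and held 6 hours at 37 C/5% CO2 before pin-tool addition of compounds in DMSO. After 18 hours at 37 C, One-Glo was added and luminescence read after 30 minutes at room temperature.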

[17] = qHTS assay to identify small molecule agonists of the estrogen related receptor signaling pathway with the pleiotropic PPARgamma coactivator (PGC) from Tox21 10K library (AID 1224842); also: nearly all actives have a fitted effect of over 15% in size
Procedure, shortened: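 PGC/ERR reporter cells (NTP line) were seeded 2,000 per well, rested 6 h at 37 C/5% CO2, then pin-dosed with compounds in DMSO for 18 h at 37 C; luciferase read by One-Glo luminescence after 30 min at room temperature.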

[18] = qHTS assay to identify small molecule antagonists of the estrogen related receptor (ERR) signaling pathway from Tox21 library (AID 1224848); also: nearly all actives have a fitted effect of over 50% in size
Procedure, shortened: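 Screening used an ERR reporter line supplied by NTP, exposed for 18 h at 37 C to library compounds delivered in DMSO. Signal was luciferase luminescence developed with ONE-Glo at room temperature for 30 min.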

[19] = qHTS assay to identify small molecule agonists of the estrogen related receptor (ERR) signaling pathway from Tox21 library (AID 1224849; calls by dose curve; also: nearly all actives have a fitted effect of over 15% in size); conditions: ERR reporter cell line, ONE-Glo luciferase, 18 h; at 92.4 µM (top of the series) unless noted
Procedure, shortened: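 ERR reporter cell line (NTP) seeded, rested 6 h at 37 C/5% CO2, then pinned with Tox21 compounds in DMSO. After 18 h at 37 C, ONE-Glo luciferase luminescence was read following 30 min at room temperature.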

[20] = target: Thyrotropin receptor (Homo sapiens) (UniProt P16473); test: qHTS assay to identify small molecule agonists of the thyroid stimulating hormone receptor (TSHR) signaling pathway (AID 1224843; calls by dose curve; also: nearly all actives have a fitted effect of over 45% in size; also: potency is read from the fitted curve at half-maximal effect)
Procedure, shortened: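 Cell line HEK293 with TSHR; density 800/well. Exposure 30 min RT. Readout HTRF cAMP (cAMP-d2/anti-cAMP-cryptate), 1 h RT before reading.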
% is scaled to controls: 0 for no effect and ±100 for the full control effect.

Chain of Nuclear receptor subfamily 1 group I member 3 (Homo sapiens) (Q14994 whole entry, looked up): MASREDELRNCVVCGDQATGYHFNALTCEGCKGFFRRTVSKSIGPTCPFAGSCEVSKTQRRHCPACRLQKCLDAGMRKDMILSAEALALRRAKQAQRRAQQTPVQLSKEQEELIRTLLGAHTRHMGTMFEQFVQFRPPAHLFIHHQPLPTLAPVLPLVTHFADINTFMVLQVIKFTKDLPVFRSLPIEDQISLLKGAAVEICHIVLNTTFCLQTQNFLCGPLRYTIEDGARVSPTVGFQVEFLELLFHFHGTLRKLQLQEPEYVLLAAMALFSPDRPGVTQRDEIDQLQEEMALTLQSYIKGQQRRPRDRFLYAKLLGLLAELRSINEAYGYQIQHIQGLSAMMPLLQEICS
Chain of Luciferin 4-monooxygenase (Photinus pyralis) (P08659 whole entry, looked up): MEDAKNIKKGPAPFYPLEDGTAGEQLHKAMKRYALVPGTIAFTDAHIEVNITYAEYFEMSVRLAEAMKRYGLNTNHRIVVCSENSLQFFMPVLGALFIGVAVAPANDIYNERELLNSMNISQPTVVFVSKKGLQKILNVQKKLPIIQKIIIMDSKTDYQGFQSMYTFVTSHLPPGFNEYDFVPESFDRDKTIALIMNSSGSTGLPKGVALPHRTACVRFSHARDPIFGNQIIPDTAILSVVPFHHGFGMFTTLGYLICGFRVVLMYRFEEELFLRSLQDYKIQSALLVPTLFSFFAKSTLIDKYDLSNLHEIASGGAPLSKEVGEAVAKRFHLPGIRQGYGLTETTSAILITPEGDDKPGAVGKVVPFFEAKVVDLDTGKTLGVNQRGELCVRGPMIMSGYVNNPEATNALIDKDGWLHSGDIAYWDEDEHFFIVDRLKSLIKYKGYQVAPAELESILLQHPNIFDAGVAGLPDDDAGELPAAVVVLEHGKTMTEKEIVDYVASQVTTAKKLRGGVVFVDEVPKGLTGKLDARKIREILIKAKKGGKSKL
Chain of Thyrotropin receptor (Homo sapiens) (P16473 whole entry, looked up): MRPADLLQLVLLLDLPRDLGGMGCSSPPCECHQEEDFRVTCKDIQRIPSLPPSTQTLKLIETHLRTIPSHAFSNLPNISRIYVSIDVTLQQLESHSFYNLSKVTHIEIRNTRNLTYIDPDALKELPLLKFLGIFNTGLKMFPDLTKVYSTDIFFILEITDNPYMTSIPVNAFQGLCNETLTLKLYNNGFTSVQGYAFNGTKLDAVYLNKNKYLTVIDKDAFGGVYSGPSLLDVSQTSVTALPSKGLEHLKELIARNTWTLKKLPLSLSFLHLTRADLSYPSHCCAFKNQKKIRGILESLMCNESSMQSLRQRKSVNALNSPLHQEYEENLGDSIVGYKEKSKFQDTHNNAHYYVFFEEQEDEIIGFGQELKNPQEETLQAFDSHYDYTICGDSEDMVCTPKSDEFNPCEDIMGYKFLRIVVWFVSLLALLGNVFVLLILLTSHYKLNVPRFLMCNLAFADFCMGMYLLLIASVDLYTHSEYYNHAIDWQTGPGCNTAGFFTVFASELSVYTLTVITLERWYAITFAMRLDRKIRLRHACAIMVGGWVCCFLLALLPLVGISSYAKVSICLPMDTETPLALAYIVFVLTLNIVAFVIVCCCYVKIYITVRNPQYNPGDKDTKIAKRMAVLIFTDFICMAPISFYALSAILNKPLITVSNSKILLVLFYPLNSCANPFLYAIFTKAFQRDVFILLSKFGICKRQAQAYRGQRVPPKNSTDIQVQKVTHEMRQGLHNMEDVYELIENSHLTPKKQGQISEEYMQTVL

CCNc1nc(NC(C)C(C)C)nc(SC)n1 (stereo unspecified)
inactive: Potency [1] | Potency [2] | Potency [3] | Potency [4] | Potency [5] | Potency [7] | Potency [8] | Potency [9] | Potency [10] | Potency [11] | Potency [12] | Potency [13] | Potency [14] | Potency [15]
active: Potency [6] 48.6 µM

Clc1cc(Cl)c(-c2cc(Cl)c(Cl)cc2Cl)cc1Cl
inactive: Potency [1] | Potency [2] | Potency [3] | Potency [4] | Potency [5] | Potency [7] | Potency [8] | Potency [9] | Potency [10] | Potency [11] | Potency [12] | Potency [14] | Potency [15]

CC(C)=CC1C(C(=O)OC(C#N)c2cccc(Oc3ccccc3)c2)C1(C)C (stereo unspecified)
inactive: Potency [1] | Potency [2] | Potency [3] | Potency [4] | Potency [7] | Potency [16] | Potency [17] | Potency [8] | Potency [9] | Potency [10] | Potency [11] | Potency [18] | activity change, positive = activation [19] -9.74% | Potency [12] | Potency [13] | Potency [14] | Potency [15]

CCCCC/C=C\C/C=C\C/C=C\C/C=C\CCCC(=O)NCC(=O)O
inactive: Potency [1] | Potency [2] | Potency [3] | Potency [4] | Potency [5] | Potency [6] | Potency [7] | Potency [8] | Potency [12] | Potency [14] | Potency [15]

Cc1ccc(C)c2ccccc12
inactive: Potency [1] | Potency [2] | Potency [3] | Potency [4] | Potency [5] | Potency [6] | Potency [7] | Potency [8] | Potency [9] | Potency [10] | Potency [11] | Potency [12] | Potency [14] | Potency [15]

CN/C(=N\[N+](=O)[O-])NCc1cnc(Cl)s1
inactive: Potency [1] | Potency [2] | Potency [3] | Potency [4] | Potency [5] | Potency [6] | Potency [7] | Potency [8] | Potency [9] | Potency [10] | Potency [11] | Potency [12] | Potency [13] | Potency [14] | Potency [15]

CCCCN(CCCC)C(=S)S
inactive: Potency [1] | Potency [2] | Potency [3] | Potency [4] | Potency [7] | Potency [16] | Potency [17] | Potency [8] | Potency [9] | Potency [10] | Potency [18] | activity change, positive = activation [19] -4.56% | Potency [12] | Potency [13] | Potency [14] | Potency [15]

CCOP(=O)(OCC)Oc1cc(C)nc(C(C)C)n1
inactive: Potency [1] | Potency [2] | Potency [3] | Potency [4] | Potency [7] | Potency [16] | Potency [17] | Potency [20] | Potency [8] | Potency [9] | Potency [10] | Potency [11] | Potency [18] | activity change, positive = activation [19] -6.77% | Potency [12] | Potency [13] | Potency [14] | Potency [15]

CCCCN(CCCC)C(=S)[S-].CCCCN(CCCC)C(=S)[S-].[Ni+2]
inactive: Potency [1] | Potency [2] | Potency [3] | Potency [4] | Potency [7] | Potency [17] | Potency [8] | Potency [9] | Potency [11] | Potency [18] | activity change, positive = activation [19] -0.422% [at 42.5 µM] | Potency [12] | Potency [13] | Potency [14] | Potency [15]
active: Potency [16] 0.237 µM

CCOC(=O)Cc1ccccc1
inactive: Potency [1] | Potency [2] | Potency [3] | Potency [4] | Potency [5] | Potency [6] | Potency [7] | Potency [8] | Potency [9] | Potency [11] | Potency [12] | Potency [13] | Potency [14]

COP(=S)(NC(C)C)Oc1ccc(C)cc1[N+](=O)[O-] (stereo unspecified)
inactive: Potency [1] | Potency [2] | Potency [3] | Potency [4] | Potency [5] | Potency [7] | Potency [8] | Potency [9] | Potency [10] | Potency [12] | Potency [14]
active: Potency [6] 6.86 µM

CN(C)c1ccc(N)cc1
active: Potency [1] 23.7 µM | Potency [2] 1.74 µM | Potency [3] 59.6 µM | Potency [4] 53.2 µM | Potency [6] 9.45 µM | Potency [7] 26.6 µM | Potency [11] 87.6 µM
inactive: Potency [5] | Potency [8] | Potency [10] | Potency [14] | Potency [15]

ClC1(Cl)C2(Cl)C3(Cl)C4(Cl)C(Cl)(Cl)C5(Cl)C3(Cl)C1(Cl)C5(Cl)C24Cl (stereo unspecified)
inactive: Potency [1] | Potency [2] | Potency [3] | Potency [4] | Potency [7] | Potency [16] | Potency [17] | Potency [8] | Potency [9] | Potency [10] | Potency [11] | Potency [18] | activity change, positive = activation [19] 2.52% | Potency [12] | Potency [13] | Potency [14] | Potency [15]

CCCN
inactive: Potency [1] | Potency [2] | Potency [3] | Potency [4] | Potency [7] | Potency [8] | Potency [9] | Potency [10] | Potency [11] | Potency [12] | Potency [14] | Potency [15]

CC1(C)[C@H](/C=C2\CCSC2=O)[C@@H]1C(=O)OCc1coc(Cc2ccccc2)c1
inactive: Potency [1] | Potency [2] | Potency [3] | Potency [4] | Potency [5] | Potency [7] | Potency [8] | Potency [9] | Potency [12] | Potency [14]

O=C(Nc1ccc(F)cc1F)c1cccnc1Oc1cccc(C(F)(F)F)c1
inactive: Potency [1] | Potency [2] | Potency [3] | Potency [4] | Potency [7] | Potency [16] | Potency [8] | Potency [10] | Potency [18] | activity change, positive = activation [19] 5% | Potency [12] | Potency [13] | Potency [14] | Potency [15]
active: Potency [20] 37.8 µM
